Assay results from PubChem BioAssay.
Where “and” joins values, the source holds several entries; their conditions need not be identical. Equal values may be shown once. Inconclusive results are not listed. Calls of active or inactive are those of the source. Rule as the data show it, unless noted: active = inhibition above about 80%; inactive = the rest.

Tests used:
[1] = growth inhibition of DIPG glioma cells, dose response, cell-based, SU-DIPG-XVII, MIPE5.0, CellTiter-Glo, qHTS (AID 1347060; cut-off not given, nearly all actives have AC50 up to about 26 µM); settings: SU-DIPG-XVII viability, CellTiter-Glo ATP luminescence
[2] = growth inhibition of DIPG glioma cells, dose response, cell-based, JHH-DIPG-1, MIPE4.0, CellTiter-Glo, qHTS (AID 1347062; cut-off not given, nearly all actives have AC50 up to about 27 µM;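 as to AC50: cells exposed to compound for two days before readout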); settings: JHH-DIPG-1 viability, CellTiter-Glo ATP luminescence
[3] = SU-DIPG-VI glioma cell viability, MIPE4.0 library, CellTiter-Glo luminescence, qHTS (AID 1347066; cut-off not given, nearly all actives have AC50 up to about 30 µM;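 also: cells exposed to compound for 48 hours before readout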); settings: CellTiter-Glo ATP luminescence
[4] = JHH-DIPG-1 glioma cell viability, MIPE5.0 library, CellTiter-Glo luminescence, qHTS (AID 1347067; cut-off not given, nearly all actives have AC50 up to about 26 µM;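 also: cells exposed to compound for 48 hours before readout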); settings: JHH-DIPG-1 glioma viability, CellTiter-Glo ATP luminescence
[5] = phospholipid biosynthesis inhibitors in animal cells, primary screen, cell-based, LOPAC library, screen 4 (AID 1347384; call rule not given here); settings: phospholipid biosynthesis inhibition screen, at 10 µM
[6] = LFS_MB_P medulloblastoma growth inhibition, cell-based, chromothripsis tumors, cisplatin or BGB combos (AID 1671449); settings: LFS_MB_P medulloblastoma cells;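 also: cells exposed for 96 hours; 0% = vehicle DMSO and 100% = killing by high DMSO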
[7] = HDN33 neuroblastoma growth inhibition, cell-based, chromothripsis tumors, cisplatin or BGB combos (AID 1671450); settings: HDN33 neuroblastoma cells, stronger effect = higher value;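 also: cells exposed to compound for four days; 0% = vehicle DMSO and 100% = cell killing by high DMSO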
[8] = HTB85 osteosarcoma cell growth inhibition, synergistic combos for chromothripsis tumors, BGB or cisplatin IC20 combos (AID 1671453); settings: HTB85 osteosarcoma cells, drug combinations, stronger effect = higher value;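 also: cells exposed for 96 hours before readout; 0% = vehicle DMSO and 100% = high DMSO killing control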
[9] = MDA-MB-436 breast carcinoma cell growth inhibition, synergistic combos for chromothripsis tumors, BGB or cisplatin combos (AID 1671458; call rule not given here;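 also: cells exposed for 96 hours; 0% = vehicle DMSO and 100% = killing by high DMSO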); settings: MDA-MB-436 breast carcinoma growth inhibition, drug combinations, stronger effect = higher value
[10] = growth inhibition of BT084 medulloblastoma cells, cell-based, ICGC_MB145, cisplatin and BGB IC40 combos (AID 1671461); settings: drug combinations, stronger effect = higher value;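 also: cells exposed to drugs for 96 hours; 0% = vehicle DMSO and 100% = high DMSO full killing control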
[11] = growth inhibition of RCMB18 medulloblastoma cells, cell-based, cisplatin and BGB IC40 combos (AID 1671462); settings: stronger effect = higher value;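 also: cells exposed to compound for four days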
[12] = growth inhibition of CRL1545 osteosarcoma cells, cell-based, cisplatin and BGB IC20 combos (AID 1671464); settings: stronger effect = higher value;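 also: cells exposed to compound for 96 hours before readout; 0% = vehicle DMSO and 100% = high DMSO killing control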
[13] = growth inhibition of DIPG glioma cells, dose response, cell-based, SU-DIPG-IV, MIPE4.0, CellTiter-Glo, qHTS (AID 1347063; cut-off not given, nearly all actives have AC50 up to about 30 µM;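 also: compound exposure lasted 48 hours before the viability readout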); settings: SU-DIPG-IV viability, CellTiter-Glo ATP luminescence
[14] = SU-DIPG-XXV glioma cell viability, MIPE5.0 library, qHTS (AID 1347068; cut-off not given, nearly all actives have IC50 up to about 30 µM)
[15] = target: ATP-dependent translocase ABCB1 (Homo sapiens) (UniProt P08183); assay: MDR1 (ABCB1) efflux transporter inhibition, cell-based (AID 377; in the data active = fluorescence slope change above about 50%); settings: MDR1-expressing cells, fluorescent substrate accumulation slope; stronger effect = higher value; concentration not given here
Chain of ATP-dependent translocase ABCB1 (Homo sapiens) (P08183 whole entry, looked up): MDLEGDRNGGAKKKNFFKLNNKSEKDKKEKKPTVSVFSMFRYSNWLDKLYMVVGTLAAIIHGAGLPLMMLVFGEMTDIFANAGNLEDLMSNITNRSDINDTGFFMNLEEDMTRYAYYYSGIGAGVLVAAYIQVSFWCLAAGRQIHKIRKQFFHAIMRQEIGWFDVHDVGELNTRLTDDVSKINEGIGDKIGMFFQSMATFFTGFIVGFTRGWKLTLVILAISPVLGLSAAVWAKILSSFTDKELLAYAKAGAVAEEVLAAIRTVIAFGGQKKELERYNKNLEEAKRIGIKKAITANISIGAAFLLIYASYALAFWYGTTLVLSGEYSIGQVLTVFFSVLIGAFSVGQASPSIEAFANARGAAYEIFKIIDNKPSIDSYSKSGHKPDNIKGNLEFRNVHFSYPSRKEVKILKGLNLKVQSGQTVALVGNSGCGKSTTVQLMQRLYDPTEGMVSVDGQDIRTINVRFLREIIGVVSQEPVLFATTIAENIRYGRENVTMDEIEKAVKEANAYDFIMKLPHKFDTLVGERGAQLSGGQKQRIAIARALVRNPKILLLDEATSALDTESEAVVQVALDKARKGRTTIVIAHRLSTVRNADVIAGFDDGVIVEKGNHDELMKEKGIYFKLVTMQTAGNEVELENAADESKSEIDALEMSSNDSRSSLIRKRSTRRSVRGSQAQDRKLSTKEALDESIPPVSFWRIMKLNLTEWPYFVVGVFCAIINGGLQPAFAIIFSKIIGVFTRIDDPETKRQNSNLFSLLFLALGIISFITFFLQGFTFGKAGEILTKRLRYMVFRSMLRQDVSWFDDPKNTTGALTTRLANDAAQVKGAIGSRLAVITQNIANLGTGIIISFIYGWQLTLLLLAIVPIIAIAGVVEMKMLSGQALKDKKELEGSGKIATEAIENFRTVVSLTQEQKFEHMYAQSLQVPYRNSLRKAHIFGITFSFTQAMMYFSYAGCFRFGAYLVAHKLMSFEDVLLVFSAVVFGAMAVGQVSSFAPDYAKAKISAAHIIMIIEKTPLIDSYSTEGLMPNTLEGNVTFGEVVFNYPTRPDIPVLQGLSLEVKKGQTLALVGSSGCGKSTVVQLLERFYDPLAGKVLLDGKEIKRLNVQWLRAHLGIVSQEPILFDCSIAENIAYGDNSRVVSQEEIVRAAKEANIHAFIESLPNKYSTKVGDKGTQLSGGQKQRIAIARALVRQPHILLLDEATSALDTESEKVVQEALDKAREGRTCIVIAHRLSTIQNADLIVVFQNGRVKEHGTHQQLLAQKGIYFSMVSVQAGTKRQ

[16] = reducers of polyQ inclusions in PC12 cells, cell-based, NGF-treated PC12, GFPQ80 (AID 1614); settings: PC12 NGF-treated GFP-polyQ80 inclusion reduction;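 also: lower means fewer inclusions and 0 means no inclusions at all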
[17] = circadian clock period modulators, cell-based, LOPAC library, luminescence reporter (AID 2774; call rule not given here;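 also: values are relative to mean of DMSO wells on each plate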); settings: circadian reporter cells, at 7 µM, actives lie on both sides
[18] = tested on: Hepatitis C virus NS3 helicase; assay: HCV NS3 helicase inhibitors, primary screen, biochemical, fluorescence polarization, LOPAC1280 library (AID 687035; in the data active = inhibition above about 37%); settings: Purified HCV NS3 helicase, Cy5-dT15 ssDNA binding fluorescence polarization; stronger effect = higher value; concentration not given here
[19] = Cy5 fluorescence quenching or enhancement artefacts, artefact control for HCV NS3 helicase inhibitor project, biochemical, LOPAC1280 (AID 687037; call rule not given here); settings: Cy5-DNA-NS3h complex fluorescence interference counterscreen
[20] = growth inhibition of DIPG glioma cells, dose response, cell-based, SU-DIPG-XIII, MIPE4.0, CellTiter-Glo, qHTS (AID 1347061; cut-off not given, nearly all actives have AC50 up to about 37 µM;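 also: cells exposed to compound for 48 hours before readout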); settings: SU-DIPG-XIII viability, CellTiter-Glo ATP luminescence
[21] = measured here: with BGB IC20 combination, at 0.5 µM
[22] = measured here: with cisplatin IC20 combination, at 0.5 µM

Q: What does the source list for CCCCCCNC(=O)n1cc(F)c(=O)[nH]c1=O?
A: outcome [1]: inactive; outcome [2]: inactive; outcome [3]: inactive; outcome [4]: inactive; outcome [5]: inactive; inhibition ([6]; at 0.5 µM, stronger effect = higher value): -27.2% (inactive) and -12.2% (inactive); inhibition ([6]; measured here: combination with BGB IC20, at 0.005 µM): -12% and -29.3%; inhibition ([6]; measured here: combination with BGB IC40, at 0.005 µM): -26.4% and -7.28%; inhibition ([6]; measured here: combination with BGB IC40, at 0.05 µM): -34.3% and -13.5%; inhibition ([6]; measured here: combination with cisplatin, at 0.5 µM, stronger effect = higher value): -48.8% and -55.1%; inhibition ([6]; measured here: combination with cisplatin, at 5 µM, stronger effect = higher value): -34.6% and -25%; inhibition ([7]; BGB combo, at 5 µM): 41.9% and 91.3%; inhibition ([7]; at 0.5 µM): -22% (inactive) and -3.86% (inactive); inhibition ([7]; cisplatin combo, at 5 µM): 46.1% and 36.7%; inhibition [7, 21]: -20.7% and 5.65%; inhibition [7, 22]: -11.9% and -1.01%; inhibition ([7]; single agent, at 5 µM): 90.7% and 52%; inhibition ([8]; at 0.5 µM): -3.88% (inactive) and -24.5% (inactive); inhibition ([8]; measured here: with BGB IC20, at 0.5 µM): -6.6% and -67.2%; inhibition ([8]; measured here: with BGB IC20, at 5 µM): 21% and 3.85%; inhibition ([8]; measured here: with cisplatin IC20, at 0.5 µM): -9.7% and -6.78%; inhibition ([8]; measured here: with cisplatin IC20, at 5 µM): 9.85% and 21%; inhibition ([8]; single agent, at 5 µM): 31.6% and 31.5%; inhibition ([9]; at 0.5 µM): -3.42% (inactive) and -19.4% (inactive); inhibition ([9]; measured here: BGB combination, at 0.5 µM): -7.14% and -19.3%; inhibition ([9]; measured here: BGB combination, at 5 µM): 9.33% and -1.4%; inhibition ([9]; measured here: cisplatin combination, at 0.5 µM): -19.1% and -44.2%; inhibition ([9]; measured here: cisplatin combination, at 5 µM): 33.3% and 25.8%; inhibition ([10]; at 0.5 µM): -1.98% (inactive) and -19.4% (inactive); inhibition ([10]; cisplatin combination, at 0.5 µM): -28.3% and -28.4%; inhibition ([10]; cisplatin combination, at 5 µM): -14.4% and -69.9%; inhibition ([10]; measured here: BGB IC40 combination 0.05 uM, at 0.05 µM): -34% and -12%; inhibition ([10]; single agent, at 5 µM): 6.42% and -7.55%; inhibition ([11]; at 0.5 µM): -8.71% (inactive) and -17.6% (inactive); inhibition ([11]; cisplatin combo, at 5 µM): -32.4% and 29.2%; inhibition ([11]; measured here: BGB IC40 combination, at 0.05 µM): -13.3% and -15%; inhibition ([11]; measured here: combination with cisplatin, at 0.5 µM): -7.21% and -15.6%; inhibition ([11]; single agent, at 5 µM): 54.2% and -12.5%; inhibition ([12]; at 0.5 µM): -38.9% (inactive) and -6.62% (inactive); inhibition [12, 21]: -31.2% and -14.7%; inhibition [12, 22]: -45.1% and -2.6%; inhibition ([12]; single agent, at 0.05 µM): -9.97% and 20.9%; inhibition ([12]; single agent, at 5 µM): -10.7% and 10.5%

Q: With CN(CCOc1ccc(CC2SC(=O)NC2=O)cc1)c1ccccn1 (stereo not given) as the molecule, how does the outcome [1] read?
A: The outcome was “inactive”.

Q: What about the outcome [2] of the same molecule?
A: The outcome was “inactive”.

Q: What about the outcome [13] of the same molecule?
A: The outcome was “inactive”.

Q: And the outcome [3]?
A: The outcome was “inactive”.

Q: What about the outcome [4] of the same molecule?
A: The outcome was “inactive”.

Q: What about the outcome [14] of the same molecule?
A: Its outcome is “inactive”.

Q: Which results are given for CN1CCCC(n2nc(Cc3ccc(Cl)cc3)c3ccccc3c2=O)CC1 (stereo not given)?
A: AC50 [2]: 2.35 µM (active); AC50 [13]: 6.62 µM (active)

Q: With O=S(=O)(O)CCS as the molecule, how does the fluorescence slope change [15] read?
A: Its fluorescence slope change is 5.5% (inactive).

Q: What about the inclusion score [16] of the same molecule?
A: The inclusion score was 2.

Q: What about the outcome [1] of the same molecule?
A: Its outcome is “inactive”.

Q: And the outcome [2]?
A: The outcome was “inactive”.

Q: And the outcome [13]?
A: Its outcome is “inactive”.

Q: What about the outcome [3] of the same molecule?
A: Its outcome is “inactive”.

Q: What about the outcome [4] of the same molecule?
A: Its outcome is “inactive”.

Q: What about the outcome [14] of the same molecule?
A: Its outcome is “inactive”.

Q: Which fluorescence slope change [15] does the source give for CCCNCC(O)COc1ccccc1C(=O)CCc1ccccc1 (stereo not given) here?
A: The fluorescence slope change was 74.2% (active).

Q: And the inclusion score [16]?
A: The inclusion score was 2.

Q: And the period change [17]?
A: Its period change is -0.03 h (inactive).

Q: What about the inhibition [18] of the same molecule?
A: Its inhibition is -1% (inactive).

Q: And the fluorescence ratio (interference) [19]?
A: The fluorescence ratio (interference) was 1 (inactive).

Q: And the outcome [1]?
A: Its outcome is “inactive”.

Q: And the outcome [2]?
A: Its outcome is “inactive”.

Q: What about the outcome [3] of the same molecule?
A: The outcome was “inactive”.

Q: What about the outcome [14] of the same molecule?
A: Its outcome is “inactive”.

Q: What about the outcome [5] of the same molecule?
A: Its outcome is “inactive”.

Q: Which results are given for NS(=O)(=O)c1cc2c(cc1Cl)NC=NS2(=O)=O?
A: inclusion score [16]: 2; period change [17]: 0.02 h (inactive); inhibition [18]: -2% (inactive); fluorescence ratio (interference) [19]: 0.9 (inactive); outcome [1]: inactive; outcome [2]: inactive; outcome [13]: inactive; outcome [3]: inactive; outcome [4]: inactive; outcome [14]: inactive; outcome [5]: inactive

Q: With CCc1cccc2c3c([nH]c12)C(CC)(CC(=O)O)OCC3 (stereo not given) as the molecule, how does the fluorescence slope change [15] read?
A: Its fluorescence slope change is 73.7% (active).

Q: What about the inclusion score [16] of the same molecule?
A: The inclusion score was 2.

Q: What about the period change [17] of the same molecule?
A: Its period change is -0.07 h (inactive).

Q: And the inhibition [18]?
A: Its inhibition is -3% (inactive).

Q: What about the fluorescence ratio (interference) [19] of the same molecule?
A: The fluorescence ratio (interference) was 1 (inactive).

Q: And the outcome [20]?
A: The outcome was “inactive”.

Q: And the outcome [2]?
A: Its outcome is “inactive”.

Q: And the outcome [13]?
A: The outcome was “inactive”.

Q: And the outcome [3]?
A: Its outcome is “inactive”.

Q: What about the outcome [5] of the same molecule?
A: The outcome was “inactive”.
